Among the data in ChEMBL document CHEMBL1961873, “Compounds: GSK PKIS; Assays: Nanosyn kinase panel” (2012) are inhibition values, retold here.

What is called inhibition is the relative decrease from the control value, in per cent.

The subject of assay [1] is Proto-oncogene tyrosine-protein kinase receptor Ret (Homo sapiens), P07949 [Y791F]. Conditions: at 1 µM.
Assay [2] concerns the target Macrophage-stimulating protein receptor (Homo sapiens) (UniProt Q04912). To be noted: at 0.1 µM.
For assay [3] the target is unchanged. To be noted: at 1 µM.
Assay [4] addresses Proto-oncogene tyrosine-protein kinase ROS (Homo sapiens) (UniProt P08922). Conditions: at 0.1 µM.
The target is the same in assay [5]. To be noted: at 1 µM.
Assay [6] addresses Proto-oncogene tyrosine-protein kinase Src (Homo sapiens) (UniProt P12931). To be noted: at 0.1 µM.
Assay [7] shares this target. To be noted: at 1 µM.
The target in assay [8] is Tyrosine-protein kinase Srms (Homo sapiens) (UniProt Q9H3Y6). Conditions: at 0.1 µM.
The target is the same in assay [9]. To be noted: at 1 µM.
Assay [10] has as its target Tyrosine-protein kinase SYK (Homo sapiens) (UniProt P43405). Conditions: at 0.1 µM.
Assay [11] has the same target. To be noted: at 1 µM.
Assay [12] deals with T1, Tyrosine-protein kinase Tec (Homo sapiens) (UniProt P42680).
T1 sequence (whole entry): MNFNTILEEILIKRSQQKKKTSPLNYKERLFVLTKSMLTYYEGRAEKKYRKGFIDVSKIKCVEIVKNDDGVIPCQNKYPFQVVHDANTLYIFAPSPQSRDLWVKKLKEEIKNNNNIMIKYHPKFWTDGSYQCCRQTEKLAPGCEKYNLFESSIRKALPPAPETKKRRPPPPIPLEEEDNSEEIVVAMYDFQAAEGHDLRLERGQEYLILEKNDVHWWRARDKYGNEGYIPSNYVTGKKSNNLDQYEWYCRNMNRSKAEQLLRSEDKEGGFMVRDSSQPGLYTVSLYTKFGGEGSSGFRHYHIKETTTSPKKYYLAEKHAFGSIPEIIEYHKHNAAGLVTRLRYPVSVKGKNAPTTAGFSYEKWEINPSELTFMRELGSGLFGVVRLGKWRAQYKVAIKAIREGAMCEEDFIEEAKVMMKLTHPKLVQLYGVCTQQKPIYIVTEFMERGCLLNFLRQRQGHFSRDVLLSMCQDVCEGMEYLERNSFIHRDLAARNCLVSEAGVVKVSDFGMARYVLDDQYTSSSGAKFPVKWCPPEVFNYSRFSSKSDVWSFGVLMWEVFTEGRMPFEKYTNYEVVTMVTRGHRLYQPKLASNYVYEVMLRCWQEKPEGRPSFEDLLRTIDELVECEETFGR
To be noted: at 0.1 µM.

In assay [13] the target is T1, Tyrosine-protein kinase Tec (Homo sapiens). Conditions: at 1 µM.
Assay [14] addresses Angiopoietin-1 receptor (Homo sapiens) (UniProt Q02763). Conditions: at 0.1 µM.
For assay [15] the target is unchanged. To be noted: at 1 µM.
Assay [16] deals with T2, Non-receptor tyrosine-protein kinase TNK1 (Homo sapiens) (UniProt Q13470).
T2 sequence (whole entry): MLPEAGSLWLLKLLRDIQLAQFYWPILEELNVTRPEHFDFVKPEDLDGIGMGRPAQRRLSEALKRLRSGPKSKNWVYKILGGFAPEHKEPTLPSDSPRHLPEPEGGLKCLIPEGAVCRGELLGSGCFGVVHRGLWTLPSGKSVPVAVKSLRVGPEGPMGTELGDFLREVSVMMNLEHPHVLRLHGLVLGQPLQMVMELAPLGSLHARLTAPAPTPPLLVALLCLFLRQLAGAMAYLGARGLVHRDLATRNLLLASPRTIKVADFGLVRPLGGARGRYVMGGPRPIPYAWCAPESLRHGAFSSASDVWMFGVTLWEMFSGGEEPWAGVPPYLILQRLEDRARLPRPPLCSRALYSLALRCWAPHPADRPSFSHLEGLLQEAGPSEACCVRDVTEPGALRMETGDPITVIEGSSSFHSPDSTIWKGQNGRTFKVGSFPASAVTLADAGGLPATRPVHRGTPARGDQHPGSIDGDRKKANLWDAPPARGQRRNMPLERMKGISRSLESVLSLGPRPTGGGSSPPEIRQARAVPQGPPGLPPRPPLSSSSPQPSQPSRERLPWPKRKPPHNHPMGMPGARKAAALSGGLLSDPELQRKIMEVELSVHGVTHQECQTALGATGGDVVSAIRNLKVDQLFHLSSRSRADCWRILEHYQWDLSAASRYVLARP
Conditions: at 0.1 µM.

Assay [17] deals with T2, Non-receptor tyrosine-protein kinase TNK1 (Homo sapiens). To be noted: at 1 µM.
Assay [18] has as its target Activated CDC42 kinase 1 (Homo sapiens) (UniProt Q07912). Conditions: at 0.1 µM.
Assay [19] has the same target. Conditions: at 1 µM.
Assay [20] concerns the target High affinity nerve growth factor receptor (Homo sapiens) (UniProt P04629). Conditions: at 0.1 µM.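 Further: each value is a mean of replicate percent inhibition readings against TRKA kinase.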

Chain of Proto-oncogene tyrosine-protein kinase receptor Ret (Homo sapiens), P07949 [Y791F] (P07949 whole entry Y791F): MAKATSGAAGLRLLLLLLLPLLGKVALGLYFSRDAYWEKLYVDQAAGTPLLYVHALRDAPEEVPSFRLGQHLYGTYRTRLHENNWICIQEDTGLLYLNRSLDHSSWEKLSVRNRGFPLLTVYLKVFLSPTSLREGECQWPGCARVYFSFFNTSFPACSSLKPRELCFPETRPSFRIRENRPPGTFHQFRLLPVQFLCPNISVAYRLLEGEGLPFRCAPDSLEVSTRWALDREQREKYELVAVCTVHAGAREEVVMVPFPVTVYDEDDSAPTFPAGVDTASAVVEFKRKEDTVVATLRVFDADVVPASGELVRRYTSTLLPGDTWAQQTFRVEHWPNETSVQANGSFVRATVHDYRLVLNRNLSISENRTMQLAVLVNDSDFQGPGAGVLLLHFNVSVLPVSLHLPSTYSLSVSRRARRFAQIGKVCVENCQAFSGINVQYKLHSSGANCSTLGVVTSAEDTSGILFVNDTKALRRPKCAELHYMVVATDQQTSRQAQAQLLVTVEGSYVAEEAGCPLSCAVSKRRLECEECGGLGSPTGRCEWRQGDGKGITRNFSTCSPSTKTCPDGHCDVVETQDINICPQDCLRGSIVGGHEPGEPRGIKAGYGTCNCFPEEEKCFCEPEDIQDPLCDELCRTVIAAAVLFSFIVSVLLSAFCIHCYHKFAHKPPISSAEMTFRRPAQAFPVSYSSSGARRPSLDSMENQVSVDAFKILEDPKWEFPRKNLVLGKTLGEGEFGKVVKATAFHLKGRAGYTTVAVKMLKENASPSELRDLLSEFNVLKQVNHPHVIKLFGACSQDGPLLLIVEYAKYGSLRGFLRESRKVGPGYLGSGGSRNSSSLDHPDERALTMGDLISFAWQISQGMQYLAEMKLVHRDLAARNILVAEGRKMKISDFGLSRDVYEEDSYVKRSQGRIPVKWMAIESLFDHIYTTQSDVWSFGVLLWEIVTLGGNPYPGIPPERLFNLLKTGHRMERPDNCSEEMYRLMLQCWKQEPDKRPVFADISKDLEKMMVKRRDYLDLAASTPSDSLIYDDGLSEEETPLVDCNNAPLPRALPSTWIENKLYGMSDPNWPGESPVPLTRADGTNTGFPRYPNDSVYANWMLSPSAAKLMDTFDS
Chain of Tyrosine-protein kinase Srms (Homo sapiens) (Q9H3Y6 whole entry): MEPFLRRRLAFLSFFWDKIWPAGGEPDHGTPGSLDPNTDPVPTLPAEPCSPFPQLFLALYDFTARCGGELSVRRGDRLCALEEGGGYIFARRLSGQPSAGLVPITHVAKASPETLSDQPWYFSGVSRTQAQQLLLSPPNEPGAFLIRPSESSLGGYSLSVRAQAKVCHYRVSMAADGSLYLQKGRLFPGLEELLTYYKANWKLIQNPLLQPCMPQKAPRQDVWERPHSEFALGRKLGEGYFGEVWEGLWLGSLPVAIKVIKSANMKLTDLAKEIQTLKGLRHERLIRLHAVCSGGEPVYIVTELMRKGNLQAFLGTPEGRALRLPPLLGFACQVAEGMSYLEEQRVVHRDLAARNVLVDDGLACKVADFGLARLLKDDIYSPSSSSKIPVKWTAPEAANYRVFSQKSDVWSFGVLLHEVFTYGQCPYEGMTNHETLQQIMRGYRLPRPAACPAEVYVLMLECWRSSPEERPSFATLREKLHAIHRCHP
Chain of Proto-oncogene tyrosine-protein kinase ROS (Homo sapiens) (P08922 whole entry): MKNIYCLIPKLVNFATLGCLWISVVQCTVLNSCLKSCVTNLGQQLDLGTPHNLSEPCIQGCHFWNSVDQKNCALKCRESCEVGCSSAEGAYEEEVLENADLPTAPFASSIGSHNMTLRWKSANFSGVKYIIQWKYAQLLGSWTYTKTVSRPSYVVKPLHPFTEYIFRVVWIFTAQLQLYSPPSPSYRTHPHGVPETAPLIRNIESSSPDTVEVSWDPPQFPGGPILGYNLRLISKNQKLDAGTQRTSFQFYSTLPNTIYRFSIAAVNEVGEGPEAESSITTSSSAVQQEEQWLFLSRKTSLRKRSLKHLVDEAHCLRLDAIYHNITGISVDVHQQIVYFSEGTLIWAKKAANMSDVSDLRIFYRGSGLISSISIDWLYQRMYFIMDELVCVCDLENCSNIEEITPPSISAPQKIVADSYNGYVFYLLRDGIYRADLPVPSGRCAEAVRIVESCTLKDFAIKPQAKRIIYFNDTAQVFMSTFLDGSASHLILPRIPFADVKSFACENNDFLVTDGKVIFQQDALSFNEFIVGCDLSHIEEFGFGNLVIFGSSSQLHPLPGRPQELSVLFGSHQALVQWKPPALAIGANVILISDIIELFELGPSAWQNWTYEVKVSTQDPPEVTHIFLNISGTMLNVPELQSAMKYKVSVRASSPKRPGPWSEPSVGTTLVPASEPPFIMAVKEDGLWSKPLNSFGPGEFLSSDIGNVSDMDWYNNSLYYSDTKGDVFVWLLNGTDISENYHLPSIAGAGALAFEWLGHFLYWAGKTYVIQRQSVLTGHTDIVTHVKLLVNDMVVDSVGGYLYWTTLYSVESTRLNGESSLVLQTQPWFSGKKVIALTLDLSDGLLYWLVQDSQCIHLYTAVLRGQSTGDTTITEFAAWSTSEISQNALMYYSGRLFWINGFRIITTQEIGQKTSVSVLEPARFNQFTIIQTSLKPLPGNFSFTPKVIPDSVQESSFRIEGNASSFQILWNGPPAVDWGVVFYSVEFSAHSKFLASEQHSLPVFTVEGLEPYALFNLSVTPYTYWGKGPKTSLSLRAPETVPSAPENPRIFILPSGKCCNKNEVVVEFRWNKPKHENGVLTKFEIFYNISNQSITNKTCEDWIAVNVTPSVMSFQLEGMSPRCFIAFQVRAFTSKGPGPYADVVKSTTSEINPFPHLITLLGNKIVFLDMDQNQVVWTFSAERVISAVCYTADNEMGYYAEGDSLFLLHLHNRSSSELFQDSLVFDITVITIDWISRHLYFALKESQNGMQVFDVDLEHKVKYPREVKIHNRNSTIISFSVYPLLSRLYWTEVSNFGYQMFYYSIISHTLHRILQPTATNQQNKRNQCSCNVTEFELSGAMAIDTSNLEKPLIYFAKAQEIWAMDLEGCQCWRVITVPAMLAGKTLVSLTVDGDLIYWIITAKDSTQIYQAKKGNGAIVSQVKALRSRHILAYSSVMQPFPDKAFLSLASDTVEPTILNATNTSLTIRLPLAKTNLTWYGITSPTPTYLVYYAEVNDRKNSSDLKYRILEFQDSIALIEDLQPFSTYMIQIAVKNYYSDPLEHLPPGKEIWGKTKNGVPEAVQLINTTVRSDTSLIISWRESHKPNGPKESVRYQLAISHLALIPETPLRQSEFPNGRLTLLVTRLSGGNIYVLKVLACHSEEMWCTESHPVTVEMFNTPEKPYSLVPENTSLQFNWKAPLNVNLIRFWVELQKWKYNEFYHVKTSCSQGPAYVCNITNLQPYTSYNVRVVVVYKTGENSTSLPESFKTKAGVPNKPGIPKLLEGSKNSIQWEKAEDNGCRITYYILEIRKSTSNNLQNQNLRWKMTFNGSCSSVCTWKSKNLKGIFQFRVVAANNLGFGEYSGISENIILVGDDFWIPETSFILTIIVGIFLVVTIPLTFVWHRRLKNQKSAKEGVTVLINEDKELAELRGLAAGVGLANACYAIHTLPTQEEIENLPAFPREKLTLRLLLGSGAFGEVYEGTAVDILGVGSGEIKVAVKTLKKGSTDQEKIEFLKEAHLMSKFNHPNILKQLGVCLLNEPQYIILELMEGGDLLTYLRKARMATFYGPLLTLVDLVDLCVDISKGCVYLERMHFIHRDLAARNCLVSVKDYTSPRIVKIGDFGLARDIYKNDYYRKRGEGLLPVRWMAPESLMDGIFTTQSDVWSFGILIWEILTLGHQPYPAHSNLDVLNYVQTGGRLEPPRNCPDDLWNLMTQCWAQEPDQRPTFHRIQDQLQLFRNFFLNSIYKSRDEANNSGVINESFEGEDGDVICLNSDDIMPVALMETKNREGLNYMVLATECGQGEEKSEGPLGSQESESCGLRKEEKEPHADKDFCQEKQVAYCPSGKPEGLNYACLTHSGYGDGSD
Chain of Activated CDC42 kinase 1 (Homo sapiens) (Q07912 whole entry, looked up): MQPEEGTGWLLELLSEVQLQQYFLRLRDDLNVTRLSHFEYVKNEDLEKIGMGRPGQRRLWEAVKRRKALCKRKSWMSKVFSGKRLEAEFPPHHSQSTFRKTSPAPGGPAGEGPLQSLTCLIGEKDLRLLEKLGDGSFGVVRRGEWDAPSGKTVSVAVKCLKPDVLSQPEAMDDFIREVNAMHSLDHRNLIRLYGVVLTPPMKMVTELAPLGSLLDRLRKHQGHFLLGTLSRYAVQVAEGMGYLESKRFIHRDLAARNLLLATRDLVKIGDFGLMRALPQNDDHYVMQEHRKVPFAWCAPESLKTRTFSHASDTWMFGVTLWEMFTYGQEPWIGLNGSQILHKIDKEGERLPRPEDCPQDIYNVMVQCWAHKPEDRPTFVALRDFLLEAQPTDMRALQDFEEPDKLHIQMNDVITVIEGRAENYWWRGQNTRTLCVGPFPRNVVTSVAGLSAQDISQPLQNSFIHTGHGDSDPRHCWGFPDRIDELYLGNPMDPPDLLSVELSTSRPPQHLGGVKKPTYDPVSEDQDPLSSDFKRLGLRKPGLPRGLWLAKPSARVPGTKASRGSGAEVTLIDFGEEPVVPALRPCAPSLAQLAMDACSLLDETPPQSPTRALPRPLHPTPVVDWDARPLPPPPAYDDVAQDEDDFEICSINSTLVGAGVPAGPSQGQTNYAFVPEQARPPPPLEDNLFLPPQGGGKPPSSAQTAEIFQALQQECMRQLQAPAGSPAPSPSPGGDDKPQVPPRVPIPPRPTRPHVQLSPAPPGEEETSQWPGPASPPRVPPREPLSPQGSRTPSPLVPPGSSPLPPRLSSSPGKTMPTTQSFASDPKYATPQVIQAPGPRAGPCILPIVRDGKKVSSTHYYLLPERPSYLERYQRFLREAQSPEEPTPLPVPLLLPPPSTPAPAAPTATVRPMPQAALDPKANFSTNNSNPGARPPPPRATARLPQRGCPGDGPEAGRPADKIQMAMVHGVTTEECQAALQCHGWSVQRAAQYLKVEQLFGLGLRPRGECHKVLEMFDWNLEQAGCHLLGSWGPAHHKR

As to `NS(=O)(=O)c1cccc(-c2ccc3c(NC(=O)C4CC4)n[nH]c3c2)c1`, the inhibition was -2.02% in assay [1]; 6.3% in assay [2]; 3.46% in assay [3]; 3.46% in assay [4]; 5% in [5]; -4.15% in assay [6]. In addition, the inhibition in assay [7] was -1.21%; in assay [8], -0.76%; in assay [9] it was -1.91%; in assay [10], -1.3%; in [11] it was 0.39%; in assay [12], -1.67%. The inhibition was -2.6% in assay [13]; 1.65% in [14]; 3.55% in assay [15]; -2.18% in assay [16]; 2.91% in [17]; -0.31% in assay [18]. In addition, the inhibition in assay [19] came to 0.27%; in assay [20] it was 0.7%.

Turning to `CCn1c(-c2nonc2N)nc2ccncc21`, the inhibition is 1.54% in assay [1]; 0.89% in assay [2]; 0.11% in [3]; 2.31% in assay [4]; 2.5% in assay [5]; 8.34% in assay [6]. For the same compound, the inhibition was 4.59% in assay [7]; -0.44% in [8]; -0.79% in assay [9]; 0.22% in assay [10]; 1.46% in assay [11]; 2.56% in [12]. The inhibition in [13] is 3.46%; in assay [14], 2.16%; in assay [15], 2.72%; in assay [16], 3.44%; in [17], -5.95%; in [18], -0.95%. Moreover, the inhibition in assay [19] is -2.72%; in [20], 0.03%.

On to `Cc1nnc(-c2ccc(C)c(-c3ccc(C(=O)Nc4cccc(C#N)c4)cc3)c2)o1`, for which the inhibition in assay [1] was 15.7%; in [2] it was 1.95%; in [3], 3.79%; in assay [4], 1.81%; in assay [5], 1.44%; in assay [6], 3.95%. For the same compound, the inhibition in [7] is 6.82%; in assay [8] it was -0.52%; in assay [9] it was 0.42%; in [10], 3.5%; in assay [11], -0.57%; in assay [12], 4.05%. Also, the inhibition was 3.86% in assay [13]; 3.65% in assay [14]; 5.45% in assay [15]; -0.4% in assay [16]; 5.43% in assay [17]; 0.82% in assay [18]. For the same compound, the results for the inhibition in [19] and in assay [20] were 2% and 1.28%, respectively.

In the case of `NC(=O)c1cccc(Nc2nccc(Nc3cccc4[nH]ncc34)n2)c1`, the inhibition in assay [1] turned out to be 79.7%; in assay [2] it was 1.43%; in assay [3], 4.78%; in assay [4], 21.8%; in assay [5] it was 66%; in assay [6], 86.3%. Further, the inhibition is 94.9% in assay [7]; 8.24% in assay [8]; 41.9% in assay [9]; -5.51% in assay [10]; 25.4% in [11]; 17.4% in assay [12]. Also, the inhibition in assay [13] is 62.5%; in assay [14], 9.12%; in assay [15], 47.5%; in assay [16] it was 6.88%; in assay [17], 58.3%; in [18], 5.44%. Also, the inhibition came out at 47.8% in assay [19] and 0.29% in assay [20].

As to `COc1cc2ncn(-c3cc(OCc4ccccc4Cl)c(C(N)=O)s3)c2cc1OC`, the inhibition in assay [1] is 60.2%; in assay [2], 0.23%; in [3] it was 13.3%; in assay [4], 9.59%; in [5], 29.2%; in [6], 20.5%. For the same compound, the inhibition in assay [7] was 20.9%; in assay [8] it was 2.74%; in assay [9], 7.95%; in assay [10], -2.2%; in assay [11], 1.86%; in assay [12], 1.67%. For the same compound, the inhibition in assay [13] was found to be 7.65%; in assay [14], 3.11%; in [15], 26.9%; in assay [16] it was 16.9%; in assay [17], 63.2%; in [18], 0.35%. In addition, the inhibition in assay [19] is 7.05%; in assay [20], 0.53%.

In the case of `O=C1Nc2ccc(C(=O)c3ccco3)cc2C1=Cc1cc(Cl)c(O)c(Cl)c1`, the inhibition in [1] worked out at 54.8%; in [2], 14.5%; in assay [3], 18.8%; in [4], 6.01%; in [5], 11.2%; in [6], 3.8%. Besides, the inhibition in assay [7] was 15.5%; in assay [8], 21.3%; in assay [9] it was 59.7%; in [10] it was -6.13%; in [11], -0.93%; in [12] it was 3.56%. Besides, the inhibition in assay [13] came to 9.55%; in assay [14] it was 2.1%; in assay [15] it was 3.01%; in assay [16] it was 38.9%; in assay [17], 85.3%; in assay [18], 1.92%. In addition, the results for the inhibition in [19] and in assay [20] were 6.27% and 4.97%, respectively.

`COC(=O)Nc1nc2cc(Oc3ccc(NC(=O)Nc4cccc(C(=O)O)c4)cc3)ccc2[nH]1`: the inhibition in assay [1] was 26.3%; in assay [2] it was 0.89%; in assay [3], 5.64%; in [4] it was -2.86%; in [5], 3.11%; in assay [6], 1.83%. The inhibition was 7.71% in [7]; 0.44% in assay [8]; 0.74% in [9]; 5.41% in assay [10]; -0.23% in [11]; -2.22% in [12]. In addition, the inhibition in assay [13] is 0.87%; in assay [14], 1.97%; in [15], 7.16%; in assay [16], -0.91%; in assay [17] it was 17.4%; in assay [18] it was -0.08%. Moreover, the inhibition in assay [19] amounted to 0.6%; in [20], 1.98%.
